Experimental data from PubChem BioAssay (NCI).
The panel holds about 79,000 compounds, 15% with a hit somewhere; the sample as a whole holds those more often. The source made the active and inactive calls. No stated cut-off is given here; in the data, active means growth inhibition above about 70%; inactive means the rest.

How the values were obtained:
[1] = NCI Yeast Anticancer Drug Screen. Data for the rad50 strain (AID 155);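 further: 0% = growth of vehicle-only cultures of the same strain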; details: S. cerevisiae rad50 strain growth inhibition, active compounds read high
Method in brief: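 Readout: growth inhibition relative to vehicle-treated cultures. Compound exposure was carried out in a genetically defined yeast strain deficient in DNA damage repair.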

[2] = NCI Yeast Anticancer Drug Screen. Data for the mec2-1 strain (AID 157); details: S. cerevisiae mec2-1 strain, active compounds read high
Method in brief: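 Yeast mec2-1 mutant treated with compound. Readout: growth inhibition vs vehicle controls.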

[3] = NCI Yeast Anticancer Drug Screen. Data for the sgs1 mgt1 strain (AID 161);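 further: 0% = growth of cultures given vehicle only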; details: S. cerevisiae sgs1 mgt1 strain, active compounds read high
Method in brief: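 Genetically altered yeast, compound exposure, growth inhibition relative to vehicle.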

[4] = NCI Yeast Anticancer Drug Screen. Data for the cln2 rad14 strain (AID 165);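 further: 0% = growth equal to vehicle treated cultures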; details: S. cerevisiae cln2 rad14 strain, active compounds read high
Method in brief: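 cln2 rad14 yeast strain; compound exposure; growth inhibition read vs vehicle controls.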

[5] = NCI Yeast Anticancer Drug Screen. Data for the bub3 strain (AID 167); details: S. cerevisiae bub3 mutant strain, active compounds read high
Method in brief: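 Readout: yeast growth inhibition, expressed relative to vehicle-only wells. The test organism is a mutant strain from a panel with lesions in DNA repair or checkpoint genes.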

[6] = NCI Yeast Anticancer Drug Screen. Data for the mlh1 rad18 strain (AID 175); details: S. cerevisiae mlh1 rad18 strain growth inhibition, active compounds read high
Method in brief: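 Yeast w/ defined DNA-repair lesions; compound exposure; growth vs vehicle controls → % inhibition.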

[7] = at 5.0 µM (retest, dose inferred, filed as 0.5)
[8] = at 50.0 µM (retest, dose inferred, filed as 5.0)

Measured: growth inhibition

Cc1cc([N+](=O)[O-])c2ccccc2[n+]1[O-]
inactive: [3]; at 50.0 µM 48.6% | [4]; at 50.0 µM 58.4% | [6]; at 50.0 µM 49.8%
active: [1]; [7] 99% | [1]; [8] 99% | [1]; at 50.0 µM 99.1% | [2]; [7] 100% | [2]; [8] 100% | [2]; at 50.0 µM 99.5% | [3]; [7] 99% | [3]; [8] 99% | [4]; [7] 100% | [4]; [8] 100% | [5]; [7] 99% | [5]; [8] 99% | [5]; at 50.0 µM 99.2% | [6]; [7] 100% | [6]; [8] 100%

Cc1ccc2c(c1)N(CCN(CCCl)CCCl)c1c(ccc3ccccc13)S2
active: [1]; [8] 83% | [1]; at 50.0 µM 90.2% | [2]; [8] 87% | [3]; [8] 84% | [3]; at 50.0 µM 93.4% | [4]; [8] 79% | [4]; at 50.0 µM 75.4% | [5]; [8] 82% | [6]; [8] 84% | [6]; at 50.0 µM 91.9%
inactive: [1]; [7] 0% | [2]; [7] -1% | [2]; at 50.0 µM 67.2% | [3]; [7] -9% | [4]; [7] -6% | [5]; [7] -1% | [5]; at 50.0 µM 34.7% | [6]; [7] 11%

COC1CC(C)C(OC)C2=CC(=O)C=C(NC(=O)/C(C)=C/C=C\C(C)C(OC(N)=O)/C(C)=C\C(C)C1OC)C2=O (configuration not stated)
active: [1]; [7] 93% | [1]; [8] 98% | [1]; at 50.0 µM 91.5% | [2]; [7] 97% | [2]; [8] 99% | [2]; at 50.0 µM 93% | [3]; [7] 97% | [3]; [8] 99% | [3]; at 50.0 µM 92.5% | [4]; [7] 89% | [4]; [8] 97% | [4]; at 50.0 µM 91.2% | [5]; [7] 97% | [5]; [8] 99% | [5]; at 50.0 µM 91.1% | [6]; [7] 97% | [6]; [8] 98% | [6]; at 50.0 µM 91.4%

CC(=N\O)/C(C)=N/O.CC(=N\O)/C(C)=N/O.CC(=N\O)/C(C)=N/O.CC(=N\O)/C(C)=N/O.[CH3-].[CH3-].[Co].[Co]
inactive: [1]; [7] 15% | [1]; [8] 25% | [1]; at 50.0 µM 46.5% | [2]; [7] 8% | [2]; [8] 17% | [2]; at 50.0 µM 24.6% | [3]; [7] 21% | [3]; [8] 18% | [3]; at 50.0 µM 30.1% | [4]; [7] 11% | [4]; [8] 24% | [4]; at 50.0 µM 2.8% | [5]; [7] -1% | [5]; [8] 13% | [5]; at 50.0 µM -12.7% | [6]; [7] 14% | [6]; [8] 39% | [6]; at 50.0 µM 63.6%
